The supplement of paper PMC3545927
Some of the results follow. The true hit rate is not given.

B1: FS-1397 (peptide)
chain: CARGGRIFRSAGNASASA
B2: FS-384 (peptide)
chain: CATNHRIFRSAGNASASA
B3: FS-581 (peptide)
chain: CACHLRRFRSAGNASASA
B4: FS-327 (peptide)
chain: CAFLWRSFRSAGNASASA
B5: HC594 (peptide)
chain: CARGGRDAVIAGNASASA
B6: FS-703 (peptide)
chain: CAQMHRKFRSAGNASASA
B7: HC2078 (peptide)
chain: CAVVCCSMTYAGNASASA
B8: FS-3012 (peptide)
chain: CARNRRLVSDAGNASASA
B9: HC1482 (peptide)
chain: CACFDSTVTEAGNASASA
B10: FS-2896 (peptide)
chain: CARCDRDNTEAGNASASA
B11: FS-709 (peptide)
chain: CARNRRHHRDAGNASASA
B12: FS-3011 (peptide)
chain: CARNRRHVTEAGNASASA
B13: FS-1912 (peptide)
chain: CARNRRGAITAGNASASA
B14: FS-3010 (peptide)
chain: CARNRRALRDAGNASASA
B15: FS-2909 (peptide)
chain: CAREDRGAYTAGNASASA
B16: HC1479 (peptide)
chain: CAFSYDTRCFAGNASASA
B17: HC2105 (peptide)
chain: CALDVVCCSMAGNASASA
B18: FS-2049 (peptide)
chain: CARNRRVAEAAGNASASA
B19: FS-560 (peptide)
chain: CARNRRHPRSAGNASASA
B20: HC330 (peptide)
chain: CARIPQAILDAGNASASA
B21: FS-2577 (peptide)
chain: CARNRRSLSGAGNASASA
B22: FS-2048 (peptide)
chain: CARNRRTHEFAGNASASA
B23: HC1002 (peptide)
chain: CAVGRVVLSGAGNASASA
B24: FS-2733 (peptide)
chain: CARNRRSILDAGNASASA
B25: HC1160 (peptide)
chain: CALMPQLPGIAGNASASA
B26: HC1306 (peptide)
chain: CAPDYNPPLVAGNASASA
B27: HC2283 (peptide)
chain: CADAEVVTSTAGNASASA
B28: HC1052 (peptide)
chain: CAGNPAIASLAGNASASA
B29: HC402 (peptide)
chain: CARPYCWHYPAGNASASA
B30: HC1744 (peptide)
chain: CAMEECSQILAGNASASA
B31: HC1945 (peptide)
chain: CALCTTPCSGAGNASASA
B32: FS-2283 (peptide)
chain: CARNRRHIEKAGNASASA
B33: FS-2162 (peptide)
chain: CARNRRRVCKAGNASASA
B34: FS-2163 (peptide)
chain: CARNRRVTRRAGNASASA
B35: FS-3013 (peptide)
chain: CARNSRFRCRAGNASASA
B36: FS-2732 (peptide)
chain: CARNRRAFGDAGNASASA
B37: HC550 (peptide)
chain: CAKGKWVPGAAGNASASA
B38: HC131 (peptide)
chain: CAEVVKSTWVAGNASASA
B39: HC142 (peptide)
chain: CAEVVTGTWVAGNASASA
B40: HC2026 (peptide)
chain: CAVVMCSMSYAGNASASA
B41: FS-1579 (peptide)
chain: CAVKKRTKRDAGNASASA
B42: FS-967 (peptide)
chain: CAVVNTTKRDAGNASASA
B43: FS-1509 (peptide)
chain: CAAKRRTKRDAGNASASA
B44: HC1786 (peptide)
chain: CAMEMEECSQAGNASASA

Biological target: furin, P09958
Assay: furin cleavage Z-score vs untreated control; higher = more cleavage, active = 3.5 or more, inactive = 1 or less, 8 variable residues between constant flanks
In short: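 Reactions of 0.01 ml ran for 7.5, 15 or 30 min in 50 mM HEPES pH 7.5 with CaCl2 and NaCl, at 1:10 enzyme:substrate. In them, purified furin acted on bead-held 8-mer peptides fused to a cDNA oligonucleotide. The cleavage Z-score was obtained by lowess-adjusting log sequencing counts of released DNA against furin-free reactions and scaling by median absolute deviation.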

Chain of furin, P09958 (P09958 whole entry): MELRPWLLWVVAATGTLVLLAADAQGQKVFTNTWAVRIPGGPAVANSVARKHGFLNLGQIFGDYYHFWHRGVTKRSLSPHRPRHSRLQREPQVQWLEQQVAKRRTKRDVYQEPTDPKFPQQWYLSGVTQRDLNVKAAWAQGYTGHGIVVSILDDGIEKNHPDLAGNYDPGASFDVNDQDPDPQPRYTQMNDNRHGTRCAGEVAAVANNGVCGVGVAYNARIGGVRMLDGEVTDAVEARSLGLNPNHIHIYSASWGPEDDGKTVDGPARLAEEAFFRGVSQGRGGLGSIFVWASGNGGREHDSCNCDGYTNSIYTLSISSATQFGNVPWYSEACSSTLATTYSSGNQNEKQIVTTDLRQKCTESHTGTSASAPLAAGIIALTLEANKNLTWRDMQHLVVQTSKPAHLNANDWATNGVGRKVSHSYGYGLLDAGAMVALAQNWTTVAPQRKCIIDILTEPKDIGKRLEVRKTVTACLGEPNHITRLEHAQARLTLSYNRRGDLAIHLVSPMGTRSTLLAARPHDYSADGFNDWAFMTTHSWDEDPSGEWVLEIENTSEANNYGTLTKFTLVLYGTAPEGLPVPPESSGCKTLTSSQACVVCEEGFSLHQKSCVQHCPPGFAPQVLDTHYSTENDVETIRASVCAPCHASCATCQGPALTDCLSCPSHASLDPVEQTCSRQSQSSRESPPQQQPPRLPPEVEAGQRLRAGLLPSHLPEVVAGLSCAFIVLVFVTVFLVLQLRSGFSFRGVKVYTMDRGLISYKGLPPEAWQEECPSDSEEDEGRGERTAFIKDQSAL

| Sequence | furin cleavage Z-score (7.5 min) | furin cleavage Z-score (15 min) | furin cleavage Z-score (30 min) |
| --- | --- | --- | --- |
| B1 | 7.37 (active) | 8.25 (active) | 7.16 (active) |
| B2 | 1.71 | 2.99 | 5.79 (active) |
| B3 | -0.297 (inactive) | -0.28 (inactive) | 0.354 (inactive) |
| B4 | -0.934 (inactive) | -0.656 (inactive) | -0.629 (inactive) |
| B5 | 0.336 (inactive) | 0.26 (inactive) | 0.331 (inactive) |
| B6 | 6.07 (active) | 8.69 (active) | 6.07 (active) |
| B7 | -0.433 (inactive) | 0.0813 (inactive) | -0.381 (inactive) |
| B8 | 0.716 (inactive) | 3.37 | 2.68 |
| B9 | 0.967 (inactive) | -0.854 (inactive) | -1.23 (inactive) |
| B10 | -0.96 (inactive) | -0.486 (inactive) | -1.77 (inactive) |
| B11 | 8.79 (active) | 10.1 (active) | 7.04 (active) |
| B12 | 12.2 (active) | 12.5 (active) | 9.58 (active) |
| B13 | 5.06 (active) | 6.46 (active) | 7.54 (active) |
| B14 | 7.62 (active) | 8.24 (active) | 7.01 (active) |
| B15 | -0.191 (inactive) | 0.288 (inactive) | -1.31 (inactive) |
| B16 | -0.0881 (inactive) | -0.998 (inactive) | 0.0108 (inactive) |
| B17 | -0.768 (inactive) | -1.48 (inactive) | -0.867 (inactive) |
| B18 | 2.16 | 3.37 | 3.98 (active) |
| B19 | 11.3 (active) | 13.7 (active) | 8.58 (active) |
| B20 | -0.397 (inactive) | 0.0404 (inactive) | 0.351 (inactive) |
| B21 | 5.26 (active) | 5.66 (active) | 6.3 (active) |
| B22 | -0.109 (inactive) | -0.137 (inactive) | 0.595 (inactive) |

| Sequence | furin cleavage Z-score (7.5 min) | furin cleavage Z-score (15 min) | furin cleavage Z-score (30 min) |
| --- | --- | --- | --- |
| B23 | -0.201 (inactive) | 2.15 | -1.8 (inactive) |
| B24 | 6.77 (active) | 9.44 (active) | 8.76 (active) |
| B25 | 1.4 | 1.95 | 0.83 (inactive) |
| B26 | 0.58 (inactive) | -1.42 (inactive) | -0.164 (inactive) |
| B27 | -0.438 (inactive) | 0.612 (inactive) | 0.657 (inactive) |
| B28 | -0.886 (inactive) | -0.0897 (inactive) | -0.877 (inactive) |
| B29 | -0.0981 (inactive) | -0.342 (inactive) | -1.07 (inactive) |
| B30 | 0.778 (inactive) | 0.663 (inactive) | 0.94 (inactive) |
| B31 | 0.463 (inactive) | -0.673 (inactive) | -0.438 (inactive) |
| B32 | 6.22 (active) | 6.56 (active) | 6.5 (active) |
| B33 | -0.833 (inactive) | -0.214 (inactive) | 0.898 (inactive) |
| B34 | 10.8 (active) | 11.8 (active) | 10.4 (active) |
| B35 | 0.23 (inactive) | 0.474 (inactive) | 0.565 (inactive) |
| B36 | 6.61 (active) | 9.22 (active) | 8.81 (active) |
| B37 | 0.591 (inactive) | -0.0194 (inactive) | 1.21 |
| B38 | -2.1 (inactive) | -0.614 (inactive) | -0.545 (inactive) |
| B39 | -0.000356 (inactive) | -0.439 (inactive) | 1.54 |
| B40 | -0.445 (inactive) | 0.764 (inactive) | 0.688 (inactive) |
| B41 | 13.7 (active) | 14.1 (active) | 11.3 (active) |
| B42 | 0.253 (inactive) | 1.14 | 0.849 (inactive) |
| B43 | 13.3 (active) | 12.3 (active) | 8.72 (active) |
| B44 | 0.949 (inactive) | -0.743 (inactive) | 0.205 (inactive) |
